Source: PubChem BioAssay
A selection: hits, their analogues and other compounds. The true share with any hit is near 11%.
G9a inh: blocks human histone lysine methyltransferase G9a; G9a H3K9 monomethylation, AlphaScreen, 2 h; Potency, µM (highest dose often 102 µM), most hits filed as inhibitors; actives 8.8% (n = 350,000); AID 504332; further: nearly all actives have a fitted effect of over 75% in size
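Signal arises when biotinylated H3K9 peptide, once monomethylated, bridges streptavidin donor and antibody-captured acceptor beads. Enzyme at 20 nM was preincubated 15 min with test compounds; peptide 500 nM and SAM 20 uM then reacted for 2 h.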
BAZ2B inh: blocks human BAZ2B; AlphaScreen BAZ2B-H3K14Ac peptide displacement; Potency, µM (top dose mostly 114 µM), usual class: inhibitors; actives 4.4% (n = 360,000); AID 504333; further: nearly all actives have a fitted effect of over 60% in size
Target sequence (Q9UIF8 whole entry, looked up): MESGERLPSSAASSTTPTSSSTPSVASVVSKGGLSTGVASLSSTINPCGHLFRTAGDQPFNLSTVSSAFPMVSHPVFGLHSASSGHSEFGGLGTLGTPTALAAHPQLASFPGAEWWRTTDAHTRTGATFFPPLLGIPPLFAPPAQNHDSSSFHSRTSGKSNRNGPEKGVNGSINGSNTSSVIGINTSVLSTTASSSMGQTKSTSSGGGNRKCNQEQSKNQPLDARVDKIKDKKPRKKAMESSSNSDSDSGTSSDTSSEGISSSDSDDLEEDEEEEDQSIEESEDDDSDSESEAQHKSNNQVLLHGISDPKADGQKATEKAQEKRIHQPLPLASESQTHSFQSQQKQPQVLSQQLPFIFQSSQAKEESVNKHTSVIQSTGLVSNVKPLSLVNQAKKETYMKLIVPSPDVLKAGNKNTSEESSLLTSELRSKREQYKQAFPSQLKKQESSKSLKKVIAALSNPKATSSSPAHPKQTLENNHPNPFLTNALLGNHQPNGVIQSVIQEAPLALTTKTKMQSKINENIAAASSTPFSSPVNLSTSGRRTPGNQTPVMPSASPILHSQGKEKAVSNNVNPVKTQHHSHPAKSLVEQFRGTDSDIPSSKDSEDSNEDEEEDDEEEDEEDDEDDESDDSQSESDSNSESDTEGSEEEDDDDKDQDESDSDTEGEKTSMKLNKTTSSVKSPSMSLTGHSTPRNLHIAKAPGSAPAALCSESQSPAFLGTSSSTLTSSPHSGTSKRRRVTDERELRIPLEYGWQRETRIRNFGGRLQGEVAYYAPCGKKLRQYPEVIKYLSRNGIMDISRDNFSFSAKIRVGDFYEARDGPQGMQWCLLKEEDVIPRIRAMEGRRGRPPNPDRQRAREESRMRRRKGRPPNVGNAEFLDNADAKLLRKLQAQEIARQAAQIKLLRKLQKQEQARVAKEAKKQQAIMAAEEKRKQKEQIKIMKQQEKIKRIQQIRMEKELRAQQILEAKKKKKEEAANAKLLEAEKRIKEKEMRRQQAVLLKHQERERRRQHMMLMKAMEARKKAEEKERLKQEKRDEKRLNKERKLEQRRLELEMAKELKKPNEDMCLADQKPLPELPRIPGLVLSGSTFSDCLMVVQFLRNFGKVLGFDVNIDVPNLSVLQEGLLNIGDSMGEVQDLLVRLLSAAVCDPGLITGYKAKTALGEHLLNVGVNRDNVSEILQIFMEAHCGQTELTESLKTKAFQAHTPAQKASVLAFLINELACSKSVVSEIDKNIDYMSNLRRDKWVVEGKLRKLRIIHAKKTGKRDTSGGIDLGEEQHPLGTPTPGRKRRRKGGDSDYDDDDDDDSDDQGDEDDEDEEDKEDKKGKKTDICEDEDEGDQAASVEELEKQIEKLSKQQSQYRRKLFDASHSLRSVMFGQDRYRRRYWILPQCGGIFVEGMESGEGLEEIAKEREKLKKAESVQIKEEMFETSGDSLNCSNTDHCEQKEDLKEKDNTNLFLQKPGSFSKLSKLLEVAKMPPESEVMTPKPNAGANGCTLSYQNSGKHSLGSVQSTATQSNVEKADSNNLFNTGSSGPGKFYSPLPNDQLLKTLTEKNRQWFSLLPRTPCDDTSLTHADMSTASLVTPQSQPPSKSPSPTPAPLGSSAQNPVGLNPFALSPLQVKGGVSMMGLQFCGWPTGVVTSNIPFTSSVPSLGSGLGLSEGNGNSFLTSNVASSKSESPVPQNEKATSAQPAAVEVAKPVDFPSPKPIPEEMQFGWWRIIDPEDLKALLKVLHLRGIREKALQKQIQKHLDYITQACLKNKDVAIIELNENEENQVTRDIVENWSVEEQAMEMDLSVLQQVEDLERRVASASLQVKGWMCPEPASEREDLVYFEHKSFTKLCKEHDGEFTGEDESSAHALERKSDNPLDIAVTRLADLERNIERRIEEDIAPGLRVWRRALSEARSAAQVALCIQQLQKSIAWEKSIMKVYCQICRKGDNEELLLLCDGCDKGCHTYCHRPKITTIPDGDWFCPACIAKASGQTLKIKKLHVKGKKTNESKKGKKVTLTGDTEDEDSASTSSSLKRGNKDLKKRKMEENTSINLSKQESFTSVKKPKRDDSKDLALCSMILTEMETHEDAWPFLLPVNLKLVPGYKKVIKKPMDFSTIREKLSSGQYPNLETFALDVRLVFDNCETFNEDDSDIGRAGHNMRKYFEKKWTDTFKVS
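BAZ2B 50 nM plus b-H3(5-23)K14Ac 50 nM, PBS pH 7.4/0.01% Tween-20, 30 min RT; compound added (max 110 uM), 30 min RT; streptavidin donor/Ni-chelate acceptor beads 10 ug/mL final, 20 min dark; AlphaScreen read.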
L3MBTL1 block: blocks human L3MBTL1; AlphaScreen L3MBTL1–H3K9me1 peptide binding; Potency, µM (highest dose often 57.1 µM), actives largely listed as inhibitors; actives 0.66% (n = 230,000); further: nearly all actives have a fitted effect of over 60% in size
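AlphaScreen proximity signal between nickel-chelate acceptor and streptavidin donor beads (final 10 ug/mL) reports binding of 50 nM L3MBTL1 to 75 nM biotin-H3 K9me1 peptide; complex incubated with compounds 30 min at room temperature; cefsulodin titration as control.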
HP1b binding inh: HP1-beta chromodomain-methylated histone interaction inhibition; P83916; AlphaScreen HP1-beta / biotin-H3K9me3 peptide binding; Potency, µM (highest dose often 114 µM), most hits filed as inhibitors; actives 0.56% (n = 390,000); further: nearly all actives have a fitted effect of over 70% in size
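AlphaScreen: HP1-beta (50 nM) preformed 30 min with biotin-H3(1-18)K9me3 peptide (50 nM) in PBS pH 7.4, 0.01% Tween-20. Compound added for 30 min at RT, then streptavidin donor/nickel chelate acceptor beads (10 ug/mL) for 30 min.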
PI5P4K alpha inh: inhibitors of human PI5P4K alpha; P48426; PI5P4Kalpha enzyme, ADP-Glo luminescence, 60 min; active compounds read low; max response, %; actives 1.2% (n = 330,000); AID 652105; active means max response of -50% or lower; inconclusive means between -30% and -50%; inactive means -30% or higher; further: value at the top dose of about 77 µM
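Luminescence from ADP-Glo served as readout of PI5P4Kalpha activity in a qHTS format. Reaction: enzyme, substrate, compound, ATP at 5 microM final, 60 min at RT.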
JMJD2A Tudor: inhibitors of human JMJD2A Tudor domain. O75164. AlphaScreen JMJD2A-Tudor / H3K4me3 peptide binding. Potency, µM (top dose mostly 114 µM), actives largely listed as inhibitors. actives 4.4% (n = 390,000); further: nearly all actives have a fitted effect of over 50% in size
Numbers stand for hits; ! = not confirmed by another sample; [ ] = remark or other dose. Unless noted, the call rests on the fitted dose curve; in most records, active means well fitted inhibition curve with a large enough effect; inconclusive means small, poorly fitted or top-dose-only effect; inactive means no such curve, though single readings can be large or run the other way.

`COc1ccccc1N1CCN(Cc2ccc(C(=O)O)cc2)CC1` gave G9a inh inactive, BAZ2B inh inactive, L3MBTL1 block inactive, HP1b binding inh inactive, PI5P4K alpha inh inactive and JMJD2A Tudor inactive.
For CCN(CC)S(=O)(=O)c1ccc(N2CCOCC2)c(NC(=O)CN2C(=O)NC(C)(c3ccccc3)C2=O)c1 (stereo not given) the results were G9a inh 15.8µM, BAZ2B inh inactive, L3MBTL1 block inactive, HP1b binding inh inactive, PI5P4K alpha inh inactive and JMJD2A Tudor inactive.
`COc1ccc(C(O)P(=O)(OC(C)C)c2ccc(N(C)C)cc2)c(OC)c1` (stereo not given) gave G9a inh inactive[0.501 µM], BAZ2B inh inactive, HP1b binding inh inactive, PI5P4K alpha inh inactive and JMJD2A Tudor 22µM.
Screening O=[N+]([O-])c1cc(C(F)(F)F)cc([N+](=O)[O-])c1NCCNC(=S)Nc1ccc(Cl)c(Cl)c1 returned BAZ2B inh 25µM, L3MBTL1 block inactive, HP1b binding inh inactive, PI5P4K alpha inh inactive and JMJD2A Tudor 32µM.
Screening COc1ccccc1NS(=O)(=O)c1cc(NC(=O)c2sccc2C)ccc1N1CCCC1 returned G9a inh 3.5µM, BAZ2B inh inactive, L3MBTL1 block inactive, HP1b binding inh inconclusive, PI5P4K alpha inh inconclusive and JMJD2A Tudor inactive.
`O=C(CSc1nc2c(cnn2-c2ccc(F)cc2)c(=O)[nH]1)Nc1ccccc1C(F)(F)F` gave G9a inh inactive, BAZ2B inh inactive, HP1b binding inh inactive and JMJD2A Tudor inactive.
CCN(CC)CCN(C(=O)C1=COCCO1)c1nc2cc3c(cc2s1)OCO3 was read as G9a inh inactive, BAZ2B inh inactive, HP1b binding inh inactive, PI5P4K alpha inh inactive and JMJD2A Tudor inactive.
`CN(C)CCCN(C(=O)c1cccc(N2C(=O)CCC2=O)c1)c1nc2cc3c(cc2s1)OCO3` gave G9a inh inconclusive, HP1b binding inh inactive, PI5P4K alpha inh inactive and JMJD2A Tudor inactive[11.4 µM].
O=C(Nc1ccccc1Cl)c1cnccn1 was read as G9a inh inactive, BAZ2B inh inactive, L3MBTL1 block inactive, HP1b binding inh inactive and JMJD2A Tudor inactive.
Cc1ccc2cc3c(N)nn(C(=O)c4cccc(F)c4)c3nc2c1 was read as G9a inh inconclusive, BAZ2B inh inactive, HP1b binding inh inactive and JMJD2A Tudor inactive.
Screening O=C(ONc1ccc(N=NC(=O)c2ccccc2O)cc1)c1ccccc1 returned G9a inh inconclusive, BAZ2B inh 10µM, L3MBTL1 block inactive, HP1b binding inh inactive, PI5P4K alpha inh -58 and JMJD2A Tudor inconclusive.
`S=c1[nH]nc(-c2ccco2)n1-c1ccc(Br)cc1` gave HP1b binding inh inconclusive, PI5P4K alpha inh inactive and JMJD2A Tudor 25µM.
`O=S1(=O)C2CC3OC2(CC3c2ccc(F)cc2)CN1Cc1ccc(Cl)cc1` (stereo not given) gave HP1b binding inh inactive and JMJD2A Tudor inactive.
COc1cc(NC(=O)c2ccc3c(c2)OCO3)ccc1NC(=O)C(C)C was read as G9a inh inactive, BAZ2B inh inactive, L3MBTL1 block inactive, HP1b binding inh inconclusive, PI5P4K alpha inh inactive and JMJD2A Tudor 79.4µM.
Screening CC1(C)CC(=O)C2=C(C1)NC1=C(C(=O)c3ccccc31)C2c1ccc(O)cc1 (stereo not given) returned G9a inh 25.1µM, BAZ2B inh 39.8µM, L3MBTL1 block inactive, HP1b binding inh inactive, PI5P4K alpha inh inactive and JMJD2A Tudor inactive.
Screening O=S1(=O)N=C(Oc2cccc(Cl)c2)c2ccccc21 returned JMJD2A Tudor inactive.
`CCCC(c1nnnn1C1CCCCC1)N1CCN(C2CCCC2)CC1` (stereo not given) gave G9a inh inconclusive, BAZ2B inh inconclusive, HP1b binding inh inactive, PI5P4K alpha inh inactive and JMJD2A Tudor inactive.
Screening Cc1ccc(Cl)cc1NC(=O)CN1C(=O)c2ccccc2Sc2ncccc21 returned G9a inh inactive, BAZ2B inh inactive, HP1b binding inh inactive and JMJD2A Tudor inactive.
Screening CN(Cc1cccs1)C(=O)c1cc(S(=O)(=O)N2CCOCC2)ccc1N1CCCC1 returned G9a inh inactive[2.33 µM], BAZ2B inh inactive, L3MBTL1 block inactive, HP1b binding inh inactive, PI5P4K alpha inh inactive and JMJD2A Tudor inactive.
`COC(=O)c1ccc(NC(=O)NCCn2nnc3cc(S(=O)(=O)N(C)C)ccc32)cc1` gave G9a inh inactive, BAZ2B inh inactive, HP1b binding inh inactive and JMJD2A Tudor inactive.
`O=c1[nH]c(SCc2ccccc2)nc2c1sc1ccccc12` gave G9a inh 50.1µM, BAZ2B inh inactive, L3MBTL1 block inactive, HP1b binding inh inactive, PI5P4K alpha inh inactive and JMJD2A Tudor inactive.
CCOc1ccccc1NC(=O)C1CCN(S(=O)(=O)Cc2ccccc2)CC1 was read as G9a inh inactive, BAZ2B inh inactive, HP1b binding inh inactive and JMJD2A Tudor inactive.
For Cc1nnc2n(-c3ccccc3)c(=O)c3ccccc3n12 the results were HP1b binding inh inactive, PI5P4K alpha inh inactive and JMJD2A Tudor inactive.
COc1ccc(OC)c(NC(=O)CN(C)CC(=O)Nc2ccccc2Br)c1 was read as G9a inh 7.9µM, BAZ2B inh 45µM, L3MBTL1 block inactive, HP1b binding inh inactive, PI5P4K alpha inh inactive and JMJD2A Tudor 8.9µM.
For Cc1ccc(-c2nc3ccc([N+](=O)[O-])cc3[nH]2)cc1 the results were G9a inh inconclusive, BAZ2B inh inactive, L3MBTL1 block inactive, HP1b binding inh inactive, PI5P4K alpha inh inactive and JMJD2A Tudor inactive.
For O=C(c1cccs1)c1no[n+]([O-])c1C(=O)c1cccs1 the results were G9a inh 10µM, BAZ2B inh inconclusive, L3MBTL1 block inactive, HP1b binding inh inactive, PI5P4K alpha inh inactive and JMJD2A Tudor inconclusive.
COc1ccc(NC(=O)CCS(=O)(=O)c2ccc3c(c2)oc(=O)n3C)cc1 was read as G9a inh inactive, BAZ2B inh 50µM, HP1b binding inh inactive, PI5P4K alpha inh inactive and JMJD2A Tudor inactive.
Screening Cc1cc(O)c2c(c1)C(=O)c1cccc(O)c1C2=O returned G9a inh inconclusive, BAZ2B inh inactive and L3MBTL1 block inactive.
CCn1cc(C(=O)O)c(=O)c2cc(F)c(N3CCNC(C)C3)c(F)c21 (stereo not given) was read as G9a inh 11.2µM!.
`COc1cccc2cc(C(=O)NCCc3c(C)[nH]c4ccc(Br)cc34)c(=O)oc12` gave G9a inh inactive, BAZ2B inh inconclusive, HP1b binding inh inactive and JMJD2A Tudor inactive.
For C/C(CC(=O)Nc1ccc(N(C)C)cc1)=N\NC(=O)c1ccccc1O the results were G9a inh 50µM, BAZ2B inh 35µM, L3MBTL1 block inactive, HP1b binding inh inactive, PI5P4K alpha inh inactive and JMJD2A Tudor 56µM.
